High-throughput results: PubChem, National Center for Advancing Translational Sciences (NCATS)
Compounds with a hit are over-represented: about 11% of the library has one in this group of screens.
Coupling enz – counter-screen for Giardia aldolase inhibitors: coupling enzyme system | AID 2472 | coupling enzyme system counterscreen, AmpLite Red fluorescence | activity change, negative = inhibition, % at 58.2 µM, hits read low | hit rate 0.67% among 290,000; in the data active means activity change below about -30%
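Fluorescence at 525 nm excitation and 598 nm emission measured inhibition of the coupled detection system without aldolase. Compounds (at 57.5 uM final) were preincubated 10 min at room temperature with coupling enzyme reagent before a 20 min substrate/AmpLite Red step.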
Tau fluor cs – counter-screen for tau fibril formation inhibitors. tau K18 P301L Alexa594 fluorescence, heparin fibrillization. Potency, µM (top dose mostly 57.7 µM), inactives show top-dose activity change, negative = decrease. hit rate 0.93% among 280,000. AID 1463; further: potency means the concentration at half of the fitted maximal effect; nearly all actives have a fitted effect of over 55% in size
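Human tau K18 P301L (15 uM unlabeled, 0.24 uM Alexa 594-labeled) in 100 mM sodium acetate pH 7 with 20 uM heparin, 6 hr at 37 C. ThT 30 uM added, 1 hr ambient; Alexa 594 FP and total fluorescence read at 555/632 nm.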
Tau FP inhib – tau fibrillization inhibition (FP). P10636. AID 1468. Potency, µM (top dose mostly 57.7 µM), for inactives: top-dose activity, negative = inhibition, most hits filed as inhibitors. K18 P301L tau heparin fibrillization, Alexa594 FP, 6 h. hit rate 0.39% among 280,000; further: potency means the concentration at half of the fitted maximal effect; nearly all actives have a fitted effect of over 55% in size
Target sequence (P10636 561-689 P618L limits assumed): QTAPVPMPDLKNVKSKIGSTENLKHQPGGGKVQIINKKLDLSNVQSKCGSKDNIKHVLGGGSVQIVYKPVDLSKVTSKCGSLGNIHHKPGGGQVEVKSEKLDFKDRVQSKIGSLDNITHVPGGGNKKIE
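Human K18 P301L fragment (15 uM unlabeled plus 0.24 uM Alexa 594-labeled) in 100 mM sodium acetate pH 7 with compound, aggregation induced by 20 uM heparin for 6 hr at 37 C. ThT (30 uM) added for 1 hr, then Alexa 594 FP read.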
Sfp PPTase inh – inhibitors of Bacillus subtilis Sfp phosphopantetheinyl transferase; Biochemical Sfp PPTase activity, qHTS; Potency, µM, for inactives: largest response in the series, negative = inhibition, hits mostly inhibitors; hit rate 3.5% among 310,000; Q9F4F7; AID 1490;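 further: the enzyme is Sfp with the accession as filed and its product quenches rhodamine fluorescence; potency means the concentration at half of the fitted maximal effect; 0% = enzyme reaction without inhibitor and -100% = no enzyme wells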
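Step 1, compound plus 15 nM Sfp-PPTase, 15 min, room temperature. Step 2, add rhodamine-CoA (5 uM) and BHQ-2-YbbR (12.5 uM). Step 3, read 525/598 nm fluorescence at 0 and 30 min.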
Tau ThT inhib – tau fibrillization inhibition (ThT binding) | P10636 | recombinant tau K18 P301L (four-repeat tau fragment), heparin-induced fibrillization, ThT fluorescence | Potency, µM (top dose mostly 57.4 µM), inactives show at the top dose activity, negative = inhibition, usual class: inhibitors | hit rate 2.1% among 270,000 | AID 1460; further: potency means the concentration at half of the fitted maximal effect; nearly all actives have a fitted effect of over 55% in size
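Heparin-induced (20 uM) aggregation of recombinant human K18 P301L tau, 15 uM unlabeled with 0.24 uM labeled, pH 7 acetate buffer, 6 hr at 37 C with compound. Fibrils quantified by 30 uM ThT fluorescence after 1 hr ambient incubation.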
G9a inh – inhibitors of human histone lysine methyltransferase G9a; hit rate 8.8% among 350,000; AID 504332; Q96KQ7; G9a H3K9 monomethylation, AlphaScreen, 2 h; Potency, µM (doses to about 102 µM), for inactives: at the top dose activity, negative = inhibition, actives largely listed as inhibitors; further: potency means the concentration at half of the fitted maximal effect; nearly all actives have a fitted effect of over 75% in size
Target sequence (Q96KQ7 913-1193 limits assumed): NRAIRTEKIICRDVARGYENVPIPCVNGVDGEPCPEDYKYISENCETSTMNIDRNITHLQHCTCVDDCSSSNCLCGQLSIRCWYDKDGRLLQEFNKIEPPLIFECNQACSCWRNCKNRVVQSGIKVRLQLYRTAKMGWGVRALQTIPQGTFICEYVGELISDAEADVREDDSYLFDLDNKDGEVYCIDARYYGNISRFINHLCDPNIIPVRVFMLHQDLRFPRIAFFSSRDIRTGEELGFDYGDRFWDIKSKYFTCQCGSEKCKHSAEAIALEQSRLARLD
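Chemiluminescent proximity detection of H3K9 monomethylation, read after 10 min bead incubation in the dark. Reaction: 20 nM G9a, 500 nM biotin-H3K9 peptide, 20 uM SAM cofactor, 2 h, room temperature, following 15 min enzyme-compound preincubation.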
Numbers without * were called inactive; ? = inconclusive; · = not tested or not shown; [ ] = dose if it differs, or a comment. Unless noted, the call rests on the fitted dose curve; in most records, active means well fitted curve in the direction sought with a large enough effect; inconclusive means small, poorly fitted or top-dose-only effect, or another doubt; inactive means no such curve, though single readings can be large; an effect the other way counts as inactive or inconclusive. Unless noted, on the % scale 0 is the no-effect control and ±100 the full control effect.

SMILES	Coupling enz	Tau fluor cs	Tau FP inhib	Sfp PPTase inh	Tau ThT inhib	G9a inh
COc1ccc(OCC(=O)N2CCN(c3cccc(Cl)c3)CC2)cc1	2	-11%	5%	6%	?	-2%[59 µM]
O=C(O)c1ccc(N/N=C/c2cn(Cc3ccc(F)cc3)c3ccccc23)cc1	-1	?	7%	-13%	?	45µM*
COC(=O)c1c(NS(C)(=O)=O)sc2c1CCCC2	1	-1%	-10%	18µM*	-16%	?
Nc1nc(NCCOCCO)nc(NCC2CCCO2)c1[N+](=O)[O-] (stereo not drawn)	4	-2%	-6%	30%	-12%	9%
COCCNC(=O)CN1CCN(C(c2ccccc2)c2ccccc2)CC1	2	0%	-4%	?	-16%	14µM*
CC(C)CC(=O)NC(=S)Nc1ccc(S(=O)(=O)NC(C)(C)C)cc1	2	-3%	1%	-2%	10%	-15%[59 µM]
CCS(=O)(=O)c1ccc2oc(Nc3ccc(C(C)C)cc3)nc2c1	2	?	?	18µM*	40µM*	1.8µM*
COc1ccc(/C=C2/SC(=O)N(CCC(=O)Nc3ccc(C)cc3)C2=O)cc1OC	0	-2%	-9%	?	?	-24%
Cc1ccc(C2CCN(C(=S)Nc3cccc(C)c3)C2)cc1 (stereo not drawn)	1	-27%	-10%	13%	-17%	-30%
CCN(c1ccccc1)S(=O)(=O)c1ccc(NN)nc1	·	·	·	·	·	29%[12.7 µM]
Cc1ccc(S(=O)(=O)NCCOC(=O)Nc2sc(=S)n(C)c2C)cc1	0	-14%	2%	56µM*	?	32µM*
O=C(O)c1cc(NC(=O)c2ccccc2[N+](=O)[O-])ccc1O	-4	-11%	-7%	-5%	-16%	·
Cc1cc2c(cc1C)CN(c1ccccc1)C2	-2	3%	2%	-29%	?	7.1µM*
Cc1ccc2c(c1)c1c3n2CCN(C=O)C3CCC1 (stereo not drawn)	-1	·	·	2%	·	50µM*
Cc1cc(C2=NNC(=Nc3ccccc3)SC2)c(C)n1C	-1	-22%	-4%	32µM*	?	8.9µM*
CCCc1ccc(OC(C)C(=O)Nc2sc3c(c2C(=O)OC)CCCCC3)cc1 (stereo not drawn)	·	-9%	-15%	·	?	7.9µM*
Cc1nn(-c2ccccc2)c(Cl)c1/C=N/Nc1nc2ccccc2[nH]1	0	-14%	4%	0%	?	-16%
COC(=O)c1ccc(Cn2cc([N+](=O)[O-])cn2)cc1	1	-16%	5%	18%	-12%	-2%
Cc1ccc2nc(-c3ccc(C)o3)c(Nc3ccc4c(c3)OCCO4)n2c1	·	?	8%	·	?	4.5µM*
Cc1ccc2c(c1)-c1c(cnc3cc(-c4ccc(F)cc4)nn13)CO2	·	-8%	-12%	·	4%	29%[59 µM]
O=C(O)Cn1c2ccccc2c2ccccc21	4	-12%	-7%	13%	-10%	0%
O=C1/C(=C/c2ccccn2)COc2ccccc21	-4	0%	2%	-21%	?	-48%
N#CCCN1CCN(C(=S)c2ccc(-c3ccc(Cl)cc3)o2)CC1	-10	-23%	5%	20µM*	20µM*	?
COC(=O)c1c(NC(C)=O)sc2c1CCCC2	-5	-9%	2%	-13%	-8%	-26%[59 µM]
Cc1ccc(CN2CCN(/N=C\C=C\c3ccccc3)CC2)cc1	2	-14%	?	-12%	?	35µM*
SMILES	Coupling enz	Tau fluor cs	Tau FP inhib	Sfp PPTase inh	Tau ThT inhib	G9a inh
Cc1nn(-c2ccccc2)c(OC(=O)C(C)C)c1Sc1ccc(Cl)cc1	·	-26%	?	·	?	4.5µM*
O=C(Oc1cccc2cccnc12)c1ccc2c(c1)OCCO2	-20	-12%	-14%	?	-6%	?
O=C(c1cc(-c2cccc(O)c2)on1)N1CCN(C(c2ccccc2)c2ccccc2)CC1	-6	?	?	19%	0%	45µM*
Cc1cc(=O)n(Cc2ccccc2Cl)c2c1c(C)nn2-c1ccccc1	·	-7%	?	·	-1%	58%[59 µM]
O=C(CNC(=O)c1ccccc1F)OCc1nc2ccccc2s1	6	1%	0%	10%	-10%	0%
COc1ccc(N2CCN(CCNC(=O)Nc3ccc(C)c(Cl)c3)CC2)cc1	0	·	·	9%	·	25µM*
O=C1c2cccnc2C(Nc2cccc(F)c2)N1Cc1ccco1 (stereo not drawn)	1	-9%	-5%	3%	-7%	25µM*
CN(Cc1cccc(F)c1)CC(O)COCc1ccccc1Cl (stereo not drawn)	-1	-5%	-5%	-10%	5%	56µM*
CSCCC(=O)N1CCC(CCC(=O)NC2CC2)CC1	·	·	·	16%	·	48%
COc1cc(C2Nc3cccc4cccc(c34)N2)cc(OC)c1O	-25	4.5µM*[quencher]	?	50µM*	16µM*	7.9µM*
CCC(C)[C@H](N)c1nnc(SCc2ccc(Cl)c(Cl)c2)o1 (stereo partly drawn)	·	-14%	3%	·	-5%	8.9µM*
CC(=O)Oc1cccc(/C=C2\Sc3ccccc3C2=O)c1	0	?	-8%	-1%	10µM*	10%
COc1ccc(/C(N)=N/OC(=O)CC2CCCCC2)cc1	·	·	·	2%	·	117%
COc1ccc(N2CCC(CNC(=O)Nc3cccc(OC)c3)C2)cc1 (stereo not drawn)	0	16µM*[quencher]	14%	-1%	?	?
O=C1CCCC(O)=C1Sc1ccccc1C(=O)O	6	10%	5%	56µM*	7%	25µM*
COc1ccc(C2=NN(C(=O)c3ccncc3)C(c3ccccc3O)C2)cc1 (stereo not drawn)	3	·	·	14µM*	·	?
CC1=C(C(=O)Nc2cccnc2)C(c2ccccc2)n2nc(SCc3ccccc3Cl)nc2N1 (stereo not drawn)	·	-10%	-15%	·	-7%	-9%[59 µM]
COc1ccc(C(=O)N2CCC3(CCCN(Cc4ccccc4OC)C3)CC2)cc1	0	·	·	9%	·	-4%[12.7 µM]
O=C1C2=C(Nc3ccccc3SC2c2ccco2)c2ccccc21 (stereo not drawn)	-11	16µM*[quencher]	?	?	13µM*	?
O=S(=O)(NC1CC(NS(=O)(=O)OCC(Cl)(Cl)Cl)C2CCCCC12)OCC(Cl)(Cl)Cl (stereo not drawn)	0	·	·	5%	·	?
